Screening results (PubChem BioAssay)
An excerpt weighted towards active compounds, which were near 2.4% of everything screened.
D2 ag-1 – Beta-Arrestin HTS for Positive Allosteric Modulators of the Human D2 Dopamine Receptor: Agonists; AID 624465, 2012; hit rate 0.084% among 360,000; activation, % (concentration not given with the values); D(2) dopamine receptor (Homo sapiens), P14416; DiscoveRx PathHunter D2 beta-arrestin, luminescence, 90 min; 100% = 57 uM dopamine signal; in the data active = activation above about 40%
Target sequence (P14416 whole entry, looked up): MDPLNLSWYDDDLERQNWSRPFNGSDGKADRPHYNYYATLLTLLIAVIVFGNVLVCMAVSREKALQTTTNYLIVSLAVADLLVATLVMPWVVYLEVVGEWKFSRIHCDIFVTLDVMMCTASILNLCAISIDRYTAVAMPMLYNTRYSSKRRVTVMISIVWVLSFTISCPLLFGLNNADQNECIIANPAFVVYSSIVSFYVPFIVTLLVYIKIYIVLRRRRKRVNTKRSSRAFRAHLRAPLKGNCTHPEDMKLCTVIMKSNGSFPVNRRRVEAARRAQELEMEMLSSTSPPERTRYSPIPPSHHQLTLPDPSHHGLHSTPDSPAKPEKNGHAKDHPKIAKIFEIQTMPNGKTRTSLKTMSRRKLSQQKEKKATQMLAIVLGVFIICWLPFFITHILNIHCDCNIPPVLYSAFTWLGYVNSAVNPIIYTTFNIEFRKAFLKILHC
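DiscoveRx PathHunter D2 beta-arrestin cells (2,100/well) attached overnight, then compound-stimulated 90 min at 37 C in HBSS/10 mM HEPES/0.1% Tween-20 buffer; beta-galactosidase complementation read by luminescence after 1 h at ambient temperature. Dopamine 57 uM final (EC100) as control.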
D2 ag-2 – HTS Assay for Allosteric Agonists of the Human D2 Dopamine Receptor: Primary Screen for Agonists; D(2) dopamine receptor (Homo sapiens), P14416; HEK293 T-REx D2 cells, calcium flux agonist mode; activation, % at 2 µM; hit rate 0.53% among 340,000; AID 485358, 2010;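 active = activation over 3 SD above normal in the single-dose calcium agonist read, cut at about 30% in these data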
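Tetracycline-induced HEK293 Trex cells with D2 receptor force-coupled to calcium signaling, plated overnight at 30 C and loaded with no-wash calcium dye. Calcium flux read kinetically for 180 s after compound addition; responses flag agonists.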
D2 antag – HTS Assay for Allosteric Antagonists of the Human D2 Dopamine Receptor: Primary Screen for Antagonists; hit rate 2% among 340,000; inhibition, % at 10 µM; D(2) dopamine receptor (Homo sapiens), P14416; HEK293 TREx D2 cells, calcium flux, dopamine EC80; in the data active = inhibition above about 30%; inactive = below that, where a call was filed
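Dopamine at EC80 is the agonist stimulus; test compounds precede it by 180 s. Calcium flux read kinetically in a force-coupled, inducible HEK293 T-REx D2 cell line.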
D2 PAM-1 – Beta-Arrestin HTS for Positive Allosteric Modulators of the Human D2 Dopamine Receptor: Potentiators. DiscoveRx D2 beta-arrestin cells, luminescence, 90 min; 100% = 57 uM dopamine signal. potentiation, % (no concentration beside the values). hit rate 0.23% among 360,000; in the data active = potentiation above about 50%
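D2 cells co-treated with compound plus 50 nM dopamine (EC20) for 90 min at 37 deg C to detect potentiation. Beta-arrestin recruitment was read as enzyme-fragment luminescence after 1 h at ambient temperature. Full response was set by 57 uM dopamine.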
D2 PAM-2 – HTS Assay for Positive Allosteric Modulators of the Human D2 Dopamine Receptor: Primary Screen for Potentiators | D(2) dopamine receptor (Homo sapiens), P14416 | HEK293 T-REx D2, calcium flux, EC20 dopamine potentiation | potentiation, % at 10 µM | hit rate 0.34% among 340,000 | AID 485347, 2010;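 active = potentiation over 3 SD above the plate norm, cut at about 30% in these data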
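Potentiation of an EC20 dopamine calcium response measured kinetically over 180 s, after a preceding 180 s compound-only read flagging agonists. Cells: inducible Hek293 Trex D2 line, 4000/well, cultured overnight at 30 C before dye loading.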
Hits are given with their value; i = inactive; ? = inconclusive; nt = not tested or not shown.

SMILES	D2 ag-1	D2 ag-2	D2 antag	D2 PAM-1	D2 PAM-2
CC(=O)c1cccc(NC(=O)c2ccc(-n3c(C)nnc3C)cc2)c1	nt	i	nt	nt	i
CCOc1ccc(N2C(=O)S/C(=C\c3ccc(O)c(OC)c3)C2=O)cc1	i	i	i	i	i
COc1cc(NC(=O)c2cc3cc4ccc(C)cc4nc3o2)cc(OC)c1OC	nt	i	nt	nt	i
CCc1nc2nc(C)c(NS(=O)(=O)c3ccc(F)c(C)c3)c(=O)n2[nH]1	nt	i	nt	nt	i
O=C(c1cccc(S(=O)(=O)N2CCCCC2)c1)N1CCOCC1	i	i	i	i	i
C#CCSc1nccc(-c2nn(-c3ccc(C)cc3)ccc2=O)n1	i	i	32	i	i
CCCCN(CC)CCNC(=O)c1cc2c(=O)n(CC)c3ccccc3c2s1	i	i	36	i	i
C(=N\Nc1nc(-c2ccccc2)cs1)/c1ccncc1	i	i	i	i	i
CC(C)c1nn2c(=O)cc(COC(=O)c3ccccc3NC(=O)C3CCCCC3)nc2s1	nt	i	nt	nt	i
Cc1oc2c(c1C(=O)c1ccccc1)C(=O)C(=O)c1ccccc1-2	?	i	i	i	i
COc1cccc(C(=O)O/N=C(\N)c2ccc(C)cc2)c1	i	i	i	?	i
CCc1ccc(NC(=O)Cn2c(=O)n(CCC(=O)NCCc3ccc(Cl)cc3)c(=O)c3ccccc32)cc1	nt	nt	nt	nt	i
CCC1CCCCN1C(=O)CSc1nc2c(cnn2-c2ccc(C)cc2)c(=O)[nH]1 (configuration not stated)	i	i	33	i	i
COc1cccc(NC(=O)Cn2c(=O)n(Cc3ccc(C(=O)NCc4ccc(C)cc4)cc3)c(=O)c3ccccc32)c1	nt	i	nt	nt	i
CCC(=O)N/N=C/c1ccc(-c2ccc([N+](=O)[O-])cc2)o1	i	i	i	i	i
CN(C)CCNC(=O)c1ccc(COCC(F)(F)F)cc1	i	i	i	i	nt
Cc1ccc(CNC(=O)CO/N=C/c2ccc(C(C)(C)C)cc2)cc1	i	i	37.9	i	i
O=c1[nH]c(=O)n(C2CCCO2)cc1F (configuration not stated)	i	i	32	i	i
Cc1oc(-c2cccc(F)c2)nc1CN1CCCCC1CCn1cccn1 (configuration not stated)	i	i	45	i	i
CCCCn1c(SCC(=O)c2ccc(O)cc2O)nc2cc(S(N)(=O)=O)ccc21	i	i	32	i	i
O=C(NCc1ccccc1)C(c1cccnc1)N(C(=O)c1ccccn1)c1ccccc1F (configuration not stated)	i	i	i	i	i
FC(F)(F)c1cccc(CN2CCC(c3cc(-c4cccs4)n[nH]3)CC2)c1	i	i	83.9	i	i
COCC1CCCN(Cc2cn(-c3ccccc3F)nc2-c2cc(C)sc2C)C1 (configuration not stated)	i	i	41	i	i
Cc1cccn2c(=O)nc(SCC(=O)N3CCCCCC3)nc12	i	i	31	i	i
O=C(N/N=C/c1cccc(Oc2ccc([N+](=O)[O-])cc2[N+](=O)[O-])c1)c1cncc(Br)c1	i	i	i	85.0	i
SMILES	D2 ag-1	D2 ag-2	D2 antag	D2 PAM-1	D2 PAM-2
CCOC(=O)c1c(SCC(=O)Nc2nc3ccccc3s2)nc(=O)[nH]c1C	nt	i	nt	nt	i
COc1cccc(NC(=S)N(CCCN2CCC(C)CC2)Cc2cccs2)c1	i	i	59	i	i
c1cc2c(cc1Cn1cnnn1)OCO2	i	i	i	i	i
Cc1ccc(/C=N\NC(=O)CCc2n[nH]c(=O)[nH]c2=O)o1	i	i	i	i	50
Cc1cccc(OC(C)C(=O)Nc2ncn[nH]2)c1 (configuration not stated)	nt	i	nt	nt	i
CCOC(=O)c1c(NC(=O)CSc2ncn[nH]2)sc(C)c1C	i	i	38	i	i
Cc1ccc(S(=O)(=O)N(Cc2nc(-c3cccc(C)c3)no2)C2CCCCC2)cc1	nt	i	nt	nt	i
O=C(COC(=O)c1cc(-c2ccccc2)nc2ccccc12)c1ccc(Br)cc1	nt	nt	nt	nt	i
CCN(C(=O)CSc1ncc(S(=O)(=O)c2ccc(C)c(Cl)c2)c(=O)[nH]1)c1cccc(C)c1	nt	i	nt	nt	i
CC1CCCCN1C(=O)c1cc(-c2ccc3c(c2)OCO3)on1 (configuration not stated)	i	i	i	i	i
N#Cc1cccc(Oc2ccc(S(=O)(=O)N3CCCC3)cn2)c1	i	i	35	i	i
CN(C)CCN(Cc1ccc(Cl)cc1)c1ccccn1	i	i	59	i	i
Cc1sc2nc3ccc(N4CCCCC4)nn3c(=O)c2c1C	i	i	37	i	i
COc1cc(NC(=O)C2CCC(CNc3c(N4CCCCC4)c(=O)c3=O)CC2)cc(OC)c1 (configuration not stated)	i	nt	nt	i	i
Oc1ccc2ccccc2c1C1Nc2cccc3cccc(c23)N1	?	i	i	50	i
O=C(NCc1ccccc1)c1nc[nH]c1C(=O)N1CCc2ccccc2C1	i	nt	nt	i	nt
N/C(=N\OC(=O)c1ccc(Cl)c([N+](=O)[O-])c1)c1ccccc1	i	i	i	94	i
COc1ccc(Cl)cc1NC(=O)CN(C)C(=O)c1cn(-c2ccccc2)nc1-c1cccnc1	i	i	44	i	i
S=c1nc(-c2ccccc2)n(CCCn2ccnc2)c2c1CCCC2	i	i	39	i	i
O=C(O)/C=C/C(=O)NCc1ccccc1	i	i	i	i	i
CC1CCC(=NNC(=O)Cc2ccccc2)CC1 (configuration not stated)	i	i	43	i	i
O=C(Nc1ccc(C(F)(F)F)cc1Cl)c1ccc(Cn2cc(Br)cn2)o1	i	i	37	i	i
O=c1c2c(nc(NCCO)n1CC1CCCCC1)-c1ccccc1CC21CCCC1	i	i	i	i	i
CCOc1ccc(CCNC(=O)CCc2c(C)nc3c(c(C)nn3-c3ccccc3)c2C)cc1OCC	nt	i	nt	nt	i
Cc1nn(C)c(C)c1S(=O)(=O)N(CC(=O)N1CCN(c2ccccc2)CC1)c1ccc(C(C)C)cc1	nt	i	nt	nt	i
CCc1ccc(C2CC(c3ccccc3)n3ncnc3N2)cc1 (configuration not stated)	i	i	42	i	i
COc1cc(/C=C2\SC(=O)N(CC(=O)Nc3ccccc3F)C2=O)cc(Cl)c1O	i	41	i	i	i
Cc1ccc(C(=O)Nc2ccccc2C(=O)OCc2cc(=O)n3nc(C4CC4)sc3n2)cc1	nt	i	nt	nt	i
COc1ccccc1N(C)S(=O)(=O)c1ccc(C(=O)NCC(C)C)cc1	i	i	i	i	i
CCc1nc2c(cnn2-c2ccc(Cl)cc2)c(=O)n1-c1ccc(OC)c(Cl)c1	nt	i	nt	nt	i
